{"source": "PubChem BioAssay AID588651", "about": "(The Scripps Research Institute Molecular Screening Center, 2011)", "note": "Activity calls are given as the source filed them. Rule as the data show it: active = inhibition above about 65%; inactive = the rest."}
{"tested_on": "Antitargets", "experiment": "Fam108b inhibition by ABPP, late-stage follow-up, biochemical, gel-based ABPP, recombinant soluble Fam108b, HTS hits, complex proteome (AID 588651);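 also: Fam108b spiked into mouse brain membrane proteome; tested at 20 µM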", "settings": "FP-rhodamine labeling in proteome"}
{"smiles": "CN(C)S(=O)(=O)c1cccc(NC(=O)COC(=O)c2cc(-c3cccc(Br)c3)nc3ccccc23)c1", "outcome": "inactive"}
{"smiles": "CCc1cc(C(Cc2ccc3ccccc3n2)=NO)c(O)cc1O", "outcome": "active"}
{"smiles": "CCOC(=O)c1sc(NC(=O)Nc2ccc(Cl)cc2)cc1C", "outcome": "inactive"}
{"smiles": "Cc1cc(C)nc(SCc2ccc(C(=O)NN=Cc3cccc(O)c3O)cc2)n1", "outcome": "active"}
{"smiles": "O=C(Nc1ccc(-c2csc(Nc3ccccc3)n2)cc1)c1cc([N+](=O)[O-])cc(C(F)(F)F)c1", "outcome": "inactive"}
{"smiles": "O=C(NCC1CC1)c1ccc(Nc2nc3ccc(Br)cc3[nH]2)cc1", "outcome": "inactive"}
{"smiles": "O=C(Nc1cccc(C(F)(F)F)c1)Nc1ccc(N2CCCC2)c(S(=O)(=O)Nc2ccccc2Cl)c1", "outcome": "active"}
{"smiles": "CN(c1ccccc1)S(=O)(=O)c1ccc(NC(=O)c2ccc(-c3ccccc3)cc2)cc1", "outcome": "inactive"}
{"smiles": "COc1ccc(NC(=S)Nc2ccc3nsnc3c2)cc1", "outcome": "inactive"}
{"smiles": "Oc1c(Cl)cc(Cl)c(Cl)c1Cc1c(O)c(Cl)cc(Cl)c1Cl", "outcome": "inactive"}
{"smiles": "COc1cc(-c2nc(-c3ccc4c(c3)-c3ccccc3S4(=O)=O)c(-c3ccccc3)[nH]2)cc(OC)c1O", "outcome": "inactive"}
{"smiles": "Clc1ccccc1C(c1ccccc1)(c1ccccc1)n1ccnc1", "outcome": "inactive"}
{"smiles": "COc1ccc2oc(=O)c(-c3csc(Nc4cccc(O)c4)n3)cc2c1", "outcome": "inactive"}
{"smiles": "Cc1[nH]c2ccccc2c1C=NNC(=O)c1cccc(S(=O)(=O)Nc2cccc(C(F)(F)F)c2)c1", "outcome": "inactive"}
{"smiles": "Nc1c(S(=O)(=O)c2cccc(Cl)c2)c2nc3ccccc3nc2n1N=Cc1ccc(O)c(O)c1", "outcome": "inactive"}
{"smiles": "CCc1ccc(S(=O)(=O)N=C2C=C(Sc3ncn[nH]3)C(=O)c3ccccc32)cc1", "outcome": "inactive"}
